Experimental data published in the supplement of paper PMC4466140.

Columns and labels:
Assay in all cases: SPOT peptide array binding signal intensity (averaged, normalized) (arbitrary units (background-subtracted, floor 0; scale differs between SH3 domains)); higher = stronger binding of the SH3 domain to the peptide
AgAbp1 = molecular target: AgAbp1
In short: (§1)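 GST-fused SH3 domains from four yeast species were expressed in E. coli BL21(DE3), purified on glutathione Sepharose and incubated at 10 μg/ml overnight at 4°C in TBS-based blocking buffer on cellulose membranes carrying synthetic 15-mer peptides, with cysteines replaced by serines. Bound protein was detected with anti-GST antibody, an HRP anti-mouse secondary and luminol, then imaged and quantified with Genespotter. Binding signal is the normalized, background-subtracted spot intensity averaged over replicates, in arbitrary units that differ between domains.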

AgBbc1 = molecular target: AgBbc1
In short: as §1

AgBem1-D1 = molecular target: AgBem1-D1
In short: as §1

AgBzz1-D1 = molecular target: AgBzz1-D1
In short: as §1

AgBzz1-D2 = molecular target: AgBzz1-D2
In short: as §1

AgCyk3 = molecular target: AgCyk3
In short: as §1

AgFus1 = molecular target: AgFus1
In short: as §1

AgHof1 = molecular target: AgHof1
In short: as §1

AgHse1 = molecular target: AgHse1
In short: as §1

AgLsb1 = molecular target: AgLsb1
In short: as §1

AgLsb4 = molecular target: AgLsb4
In short: as §1

AgMyo5 = molecular target: AgMyo5
In short: as §1

AgNbp2 = molecular target: AgNbp2
In short: as §1

AgRvs167 = molecular target: AgRvs167
In short: as §1

AgSho1 = molecular target: AgSho1
In short: as §1

AgSla1-D1-D2 = molecular target: AgSla1-D1-D2
In short: as §1

AgSla1-D3 = molecular target: AgSla1-D3
In short: as §1

CaAbp1-D1 = molecular target: CaAbp1-D1
In short: as §1

CaAbp1-D2 = molecular target: CaAbp1-D2
In short: as §1

CaBbc1 = molecular target: CaBbc1
In short: as §1

CaBem1-D1 = molecular target: CaBem1-D1
In short: as §1

CaBzz1-D1 = molecular target: CaBzz1-D1
In short: as §1

CaBzz1-D2 = molecular target: CaBzz1-D2
In short: as §1

CaCyk3 = molecular target: CaCyk3
In short: as §1

CaFus1 = molecular target: CaFus1
In short: as §1

CaHof1 = molecular target: CaHof1
In short: as §1

CaHse1 = molecular target: CaHse1
In short: as §1

CaLsb1 = molecular target: CaLsb1
In short: as §1

CaLsb4 = molecular target: CaLsb4
In short: as §1

CaMyo5 = molecular target: CaMyo5
In short: as §1

CaNbp2 = molecular target: CaNbp2
In short: as §1

CaRvs167 = molecular target: CaRvs167
In short: as §1

CaRvs167-3 = molecular target: CaRvs167-3
In short: as §1

CaSho1 = molecular target: CaSho1
In short: as §1

CaSla1-D1-D2 = molecular target: CaSla1-D1-D2
In short: as §1

CaSla1-D3 = molecular target: CaSla1-D3
In short: as §1

ScAbp1 = molecular target: ScAbp1
In short: as §1

ScBbc1 = molecular target: ScBbc1
In short: as §1

ScBem1-D1 = molecular target: ScBem1-D1
In short: as §1

ScBzz1-D1 = molecular target: ScBzz1-D1
In short: as §1

ScBzz1-D2 = molecular target: ScBzz1-D2
In short: as §1

ScCyk3 = molecular target: ScCyk3
In short: as §1

ScFus1 = molecular target: ScFus1
In short: as §1

ScHof1 = molecular target: ScHof1
In short: as §1

ScHse1 = molecular target: ScHse1
In short: as §1

ScLsb1 = molecular target: ScLsb1
In short: as §1

ScLsb2 = molecular target: ScLsb2
In short: as §1

ScLsb3 = molecular target: ScLsb3
In short: as §1

ScLsb4 = molecular target: ScLsb4
In short: as §1

ScMyo3 = molecular target: ScMyo3
In short: as §1

ScMyo5 = molecular target: ScMyo5
In short: as §1

ScNbp2 = molecular target: ScNbp2
In short: as §1

ScPex13 = molecular target: ScPex13
In short: as §1

ScRvs167 = molecular target: ScRvs167
In short: as §1

ScSho1 = molecular target: ScSho1
In short: as §1

ScSla1-D1-D2 = molecular target: ScSla1-D1-D2
In short: as §1

ScSla1-D3 = molecular target: ScSla1-D3
In short: as §1

SpAbp1-D1 = molecular target: SpAbp1-D1
In short: as §1

SpBbc1 = molecular target: SpBbc1
In short: as §1

SpBzz1-D1 = molecular target: SpBzz1-D1
In short: as §1

SpBzz1-D2 = molecular target: SpBzz1-D2
In short: as §1

SpCyk3 = molecular target: SpCyk3
In short: as §1

SpHof1 = molecular target: SpHof1
In short: as §1

SpHof1-2 = molecular target: SpHof1-2
In short: as §1

SpHof1-3 = molecular target: SpHof1-3
In short: as §1

SpHse1 = molecular target: SpHse1
In short: as §1

SpLsb1 = molecular target: SpLsb1
In short: as §1

SpLsb4 = molecular target: SpLsb4
In short: as §1

SpMyo1 = molecular target: SpMyo1
In short: as §1

SpNbp2 = molecular target: SpNbp2
In short: as §1

SpPex13 = molecular target: SpPex13
In short: as §1

SpRvs167 = molecular target: SpRvs167
In short: as §1

SpSla1-D1-D2 = molecular target: SpSla1-D1-D2
In short: as §1

SpSla1-D3 = molecular target: SpSla1-D3
In short: as §1

**Q.** Which results are given for IAPIPMPKPNPTHIS?
**A.** SPOT peptide array binding signal intensity (AgAbp1): ≤ 0; SPOT peptide array binding signal intensity (AgBbc1): ≤ 0; SPOT peptide array binding signal intensity (AgBem1-D1): 7; SPOT peptide array binding signal intensity (AgBzz1-D1): ≤ 0; SPOT peptide array binding signal intensity (AgBzz1-D2): 4; SPOT peptide array binding signal intensity (AgCyk3): ≤ 0; SPOT peptide array binding signal intensity (AgFus1): 44.5; SPOT peptide array binding signal intensity (AgHof1): ≤ 0; SPOT peptide array binding signal intensity (AgHse1): 12; SPOT peptide array binding signal intensity (AgLsb1): ≤ 0; SPOT peptide array binding signal intensity (AgLsb4): ≤ 0; SPOT peptide array binding signal intensity (AgMyo5): ≤ 0; SPOT peptide array binding signal intensity (AgNbp2): 61.5; SPOT peptide array binding signal intensity (AgRvs167): 0.333; SPOT peptide array binding signal intensity (AgSho1): 32; SPOT peptide array binding signal intensity (AgSla1-D1-D2): ≤ 0; SPOT peptide array binding signal intensity (AgSla1-D3): 4.5; SPOT peptide array binding signal intensity (CaAbp1-D1): ≤ 0; SPOT peptide array binding signal intensity (CaAbp1-D2): 28.5; SPOT peptide array binding signal intensity (CaBbc1): ≤ 0; SPOT peptide array binding signal intensity (CaBem1-D1): 48.5; SPOT peptide array binding signal intensity (CaBzz1-D1): ≤ 0; SPOT peptide array binding signal intensity (CaBzz1-D2): 9.75; SPOT peptide array binding signal intensity (CaCyk3): ≤ 0; SPOT peptide array binding signal intensity (CaFus1): 170; SPOT peptide array binding signal intensity (CaHof1): 0.5; SPOT peptide array binding signal intensity (CaHse1): 33.8; SPOT peptide array binding signal intensity (CaLsb1): ≤ 0; SPOT peptide array binding signal intensity (CaLsb4): 51; SPOT peptide array binding signal intensity (CaMyo5): 3; SPOT peptide array binding signal intensity (CaNbp2): 430; SPOT peptide array binding signal intensity (CaRvs167): ≤ 0; SPOT peptide array binding signal intensity (CaRvs167-3): ≤ 0; SPOT peptide array binding signal intensity (CaSho1): 305; SPOT peptide array binding signal intensity (CaSla1-D1-D2): 58.5; SPOT peptide array binding signal intensity (CaSla1-D3): 52.5; SPOT peptide array binding signal intensity (ScAbp1): ≤ 0; SPOT peptide array binding signal intensity (ScBbc1): ≤ 0; SPOT peptide array binding signal intensity (ScBem1-D1): ≤ 0; SPOT peptide array binding signal intensity (ScBzz1-D1): ≤ 0; SPOT peptide array binding signal intensity (ScBzz1-D2): ≤ 0; SPOT peptide array binding signal intensity (ScCyk3): ≤ 0; SPOT peptide array binding signal intensity (ScFus1): 56; SPOT peptide array binding signal intensity (ScHof1): ≤ 0; SPOT peptide array binding signal intensity (ScHse1): ≤ 0; SPOT peptide array binding signal intensity (ScLsb1): ≤ 0; SPOT peptide array binding signal intensity (ScLsb2): ≤ 0; SPOT peptide array binding signal intensity (ScLsb3): ≤ 0; SPOT peptide array binding signal intensity (ScLsb4): ≤ 0; SPOT peptide array binding signal intensity (ScMyo3): ≤ 0; SPOT peptide array binding signal intensity (ScMyo5): ≤ 0; SPOT peptide array binding signal intensity (ScNbp2): 158; SPOT peptide array binding signal intensity (ScPex13): 22.2; SPOT peptide array binding signal intensity (ScRvs167): 0.333; SPOT peptide array binding signal intensity (ScSho1): 158; SPOT peptide array binding signal intensity (ScSla1-D1-D2): 0.5; SPOT peptide array binding signal intensity (ScSla1-D3): 81.5; SPOT peptide array binding signal intensity (SpAbp1-D1): 8.5; SPOT peptide array binding signal intensity (SpBbc1): ≤ 0; SPOT peptide array binding signal intensity (SpBzz1-D1): 37.5; SPOT peptide array binding signal intensity (SpBzz1-D2): 0.5; SPOT peptide array binding signal intensity (SpCyk3): ≤ 0; SPOT peptide array binding signal intensity (SpHof1): ≤ 0; SPOT peptide array binding signal intensity (SpHof1-2): 7; SPOT peptide array binding signal intensity (SpHof1-3): ≤ 0; SPOT peptide array binding signal intensity (SpHse1): 217; SPOT peptide array binding signal intensity (SpLsb1): ≤ 0; SPOT peptide array binding signal intensity (SpLsb4): 92.5; SPOT peptide array binding signal intensity (SpMyo1): 0.5; SPOT peptide array binding signal intensity (SpNbp2): 29; SPOT peptide array binding signal intensity (SpPex13): 2; SPOT peptide array binding signal intensity (SpRvs167): ≤ 0; SPOT peptide array binding signal intensity (SpSla1-D1-D2): ≤ 0; SPOT peptide array binding signal intensity (SpSla1-D3): 32
